Reference: PubChem BioAssay
Several values for one entry are separate records, joined by “and”; a condition that tells them apart may be missing. Equal entries are not always repeated. Activity calls are given as the source filed them.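 How the source made its calls, unless noted: active means thallium flux through the channel raised or lowered by more than 3 SD from vehicle-only wells, actives on both sides; inactive means the rest.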

Key:
[1] = compounds altering circadian rhythm period length – cell-based, LOPAC library, luminescence reporter (AID 2774; call rule not given here;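 further: values are relative to mean of DMSO wells on each plate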); details: circadian reporter cells, at 7 µM, actives lie on both sides
[2] = P. berghei load reduction in hepatocytes – cell-based, HepG2, luciferase luminescence, HepG2 viability, primary screen (AID 624349; in the data active means parasite load remaining mostly below about 12%, no sharp cut-off; inactive means mostly above about 10%;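 further: 100% = mean of DMSO negative control wells on the same plate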); details: P. berghei liver stage in HepG2, luciferase luminescence, concentration not given here; parasite load remaining: stronger effect = lower value; viability: measured here: HepG2 viability without parasites
[3] = signal quenchers or enhancers, Cy5 substrate/SSB – biochemical, NIH Clinical Collection, E. coli SSB, artefact control for HCV NS3 helicase inhibitor project (AID 743268; call rule not given here); details: Cy5-oligo bound E. coli SSB, fluorescence interference
[4] = tested on: Hepatitis C virus NS3 helicase; assay: blockers of NS3h binding to DNA – biochemical, fluorescence polarization, NIH Clinical Collection, primary screen (AID 743270; call rule not given here); details: NS3 helicase binding to Cy5-dT15 DNA, stronger effect = higher value, concentration not given here
[5] = target: Single-stranded DNA-binding protein (Escherichia coli (strain K12)) (UniProt P0AGE0); assay: SSB-ssDNA binding inhibitors – biochemical, fluorescence polarization, NIH Clinical Collection, counter-screen for HCV NS3 helicase inhibitor project (AID 743271; in the data active means inhibition above about 28%); details: E. coli SSB-DNA binding, stronger effect = higher value, concentration not given here
[6] = compounds distorting NS3 helicase fluorescence signal – biochemical, NIH Clinical Collection, artefact control for HCV NS3 helicase inhibitor project (AID 743272; call rule not given here;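 further: HCV NS3 helicase with a Cy5 labelled single stranded DNA probe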); details: fluorescence interference counterscreen, HCV NS3 helicase assay; stronger effect = lower value
[7] = tested on: Neuropilin-2 / VEGF-C interaction (human); assay: small molecules blocking Neuropilin-2/VEGF-C interaction – biochemical, microplate binding format, z-score (AID 743281; call rule not given here); details: microplate NRP2/VEGF-C binding assay; stronger effect = lower value
[8] = modulation of C. elegans fzo-1 (AID 1259413; call rule not given here;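 further: fzo-1 mutant C. elegans worms in liquid wells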); details: C. elegans fzo-1 modulator screen, mean read-out; stronger effect = higher value
[9] = tested on: Aerobactin synthetase IucA (Klebsiella pneumoniae); assay: inhibition of K. pneumoniae IucA enzyme – biochemical, Tocris library, absorbance (AID 1345561; call rule not given here;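 further: 100% = enzyme without compound and 0% = no enzyme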); details: purified IucA enzyme assay, absorbance (OD) read-out; stronger effect = lower value; concentration not given here
[10] = viability loss with induced miR-34 in A549 – imaging, A549 dox-inducible miR-34, nuclei and caspase counts, primary screen (AID 1347080;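 active means compounds whose cell count with miR-34 switched on is under 0.7 times the count with it off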); details: A549 miR-34 inducible, Hoechst nuclei count, 48 h
[11] = galactose survival enhancers in mitochondrial complex I cybrids – cell-based, galactose medium, ATP luminescence, primary screen (AID 1645843;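 active means z-score of at least 1.8 in each of two replicates, scored against plate mean and spread of sample wells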;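 further: positive z means more ATP and so rescue of galactose-driven cybrid death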); details: complex I mutant cybrid cells, 72 h, stronger effect = higher value
F380Y = assay: BK channel mutant inhibitors and activators – cell-based, U2OS BacMam, thallium flux, beta subunits, selectivity assay, profiling panel (AID 1259406); details: U2OS BacMam BK variants, at 30 µM;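 further: initial slope of Thallos dye fluorescence rise after thallium is added; log ratio against the mean of 0.3% DMSO vehicle wells on the same plate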
F380Y/beta1 = assay: as above; details: U2OS BacMam BK variants, at 30 µM
F380Y/beta2Delta = assay: as above; details: U2OS BacMam BK variants, at 30 µM
F380Y/beta4 = assay: as above; details: U2OS BacMam BK variants, at 30 µM
[12] = target: Calcium-activated potassium channel subunit alpha-1 (Homo sapiens) + Leucine-rich repeat-containing protein 26 (Homo sapiens) (UniProt Q12791+Q2I0M4); assay: as above; details: U2OS BacMam BK variants, F380Y/Slo1WT/gamma1, at 30 µM
Sequence of Calcium-activated potassium channel subunit alpha-1 (Homo sapiens) + Leucine-rich repeat-containing protein 26 (Homo sapiens) (Q2I0M4 whole entry, looked up, one chain of several): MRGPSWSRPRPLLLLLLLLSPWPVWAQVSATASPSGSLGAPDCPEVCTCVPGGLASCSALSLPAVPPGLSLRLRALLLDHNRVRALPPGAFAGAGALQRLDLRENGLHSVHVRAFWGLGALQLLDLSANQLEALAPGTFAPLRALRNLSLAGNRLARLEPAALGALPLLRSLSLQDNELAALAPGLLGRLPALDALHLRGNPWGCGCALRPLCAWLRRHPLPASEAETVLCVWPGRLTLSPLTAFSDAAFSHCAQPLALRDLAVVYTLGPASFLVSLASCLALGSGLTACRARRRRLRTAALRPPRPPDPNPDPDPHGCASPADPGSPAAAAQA

R275C = assay: as above; details: U2OS BacMam BK variants, at 30 µM
R275C/beta1 = assay: as above; details: U2OS BacMam BK variants, at 30 µM
R275C/beta2Delta = assay: as above; details: U2OS BacMam BK variants, at 30 µM
R275C/beta4 = assay: as above; details: U2OS BacMam BK variants, at 30 µM
R275C/Slo1WT/beta2 = assay: as above; details: U2OS BacMam BK variants, at 30 µM
[13] = tested on: Aerobactin synthetase IucA (Klebsiella pneumoniae hvKP1); assay: IucA enzyme inhibition, primary screen, biochemical, Spectrum library (AID 1346200; call rule not given here;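 further: 100% = wells without compound and 0% = wells lacking enzyme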); details: malachite green pyrophosphate, A620, at 8 µM, stronger effect = lower value
[14] = target: NAD(+) hydrolase SARM1 (Homo sapiens) (UniProt Q6SZW1); assay: blocking NAD cleavage by SARM1 SAM-TIR – cell lysate, NAD-Glo luminescence (AID 1508614;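 active means compound whose remaining NAD level is above about 45 nM, limit read from the data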); details: SAM-TIR HEK293T lysate NADase, at 1 µM, stronger effect = higher value
Sequence of NAD(+) hydrolase SARM1 (Homo sapiens) (Q6SZW1 whole entry, looked up, the tested form may be a part): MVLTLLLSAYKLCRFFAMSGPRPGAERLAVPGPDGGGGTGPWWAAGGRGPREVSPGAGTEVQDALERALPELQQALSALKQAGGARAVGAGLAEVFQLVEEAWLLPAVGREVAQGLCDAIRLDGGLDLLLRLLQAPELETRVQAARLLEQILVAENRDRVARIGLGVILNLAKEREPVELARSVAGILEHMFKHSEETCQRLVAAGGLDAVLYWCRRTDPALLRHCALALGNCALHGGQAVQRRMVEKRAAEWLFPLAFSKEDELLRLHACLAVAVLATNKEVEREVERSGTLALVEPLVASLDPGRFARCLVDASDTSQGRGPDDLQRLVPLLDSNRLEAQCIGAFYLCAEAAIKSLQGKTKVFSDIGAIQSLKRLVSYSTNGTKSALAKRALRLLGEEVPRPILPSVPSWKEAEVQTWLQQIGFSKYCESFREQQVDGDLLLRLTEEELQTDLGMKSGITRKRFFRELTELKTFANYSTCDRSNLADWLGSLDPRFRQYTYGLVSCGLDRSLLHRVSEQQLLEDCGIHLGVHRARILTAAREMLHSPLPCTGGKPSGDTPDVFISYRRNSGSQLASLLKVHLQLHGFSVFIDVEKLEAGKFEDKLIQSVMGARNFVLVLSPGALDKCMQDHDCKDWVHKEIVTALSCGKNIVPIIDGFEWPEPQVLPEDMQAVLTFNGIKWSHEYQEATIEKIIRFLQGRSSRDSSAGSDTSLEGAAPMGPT

[15] = target: Mitogen-activated protein kinase 7 (Homo sapiens) (UniProt Q13164); assay: Gal4-ERK5 driven luciferase induction – cell-based, HTS, primary screen (AID 1508626;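 active means luciferase signal above three times the same-plate solvent-only control wells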;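 further: luciferase driven by Gal4-ERK5 fusion binding five Gal4 sites before minimal TATA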); details: HeLa Gal4-ERK5 transactivation, 18 h, at 5 µM, stronger effect = higher value
Sequence of Mitogen-activated protein kinase 7 (Homo sapiens) (Q13164 whole entry, looked up, the tested form may be a part): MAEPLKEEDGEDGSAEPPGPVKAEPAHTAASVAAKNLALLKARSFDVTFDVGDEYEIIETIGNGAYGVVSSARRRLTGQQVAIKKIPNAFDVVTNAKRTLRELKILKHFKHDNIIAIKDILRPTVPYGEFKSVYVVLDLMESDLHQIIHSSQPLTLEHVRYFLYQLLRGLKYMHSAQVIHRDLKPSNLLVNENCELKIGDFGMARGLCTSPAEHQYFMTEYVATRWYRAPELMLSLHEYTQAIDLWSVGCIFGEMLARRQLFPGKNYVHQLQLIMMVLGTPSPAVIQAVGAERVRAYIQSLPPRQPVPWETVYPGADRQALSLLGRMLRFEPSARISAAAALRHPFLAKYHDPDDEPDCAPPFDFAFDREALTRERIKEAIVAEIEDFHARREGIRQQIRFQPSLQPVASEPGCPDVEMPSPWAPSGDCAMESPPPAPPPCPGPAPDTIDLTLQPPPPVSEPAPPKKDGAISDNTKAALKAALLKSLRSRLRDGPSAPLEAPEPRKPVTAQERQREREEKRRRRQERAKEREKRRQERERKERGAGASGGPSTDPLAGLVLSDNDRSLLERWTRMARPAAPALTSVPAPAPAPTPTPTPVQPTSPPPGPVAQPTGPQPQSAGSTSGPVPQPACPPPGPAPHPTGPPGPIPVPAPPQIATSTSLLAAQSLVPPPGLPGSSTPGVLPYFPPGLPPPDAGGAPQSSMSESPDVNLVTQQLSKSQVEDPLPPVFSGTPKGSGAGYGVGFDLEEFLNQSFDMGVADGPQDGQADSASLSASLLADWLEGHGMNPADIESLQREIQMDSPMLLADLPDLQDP

[16] = stronger effect = lower value, cell number ratio, induced over uninduced
[17] = measured here: relative caspase fold change +Dox/-Dox
[18] = measured here: total cells with miR-34 induction, stronger effect = lower value
[19] = measured here: total cells without miR-34 induction

Oc1cc2c(cc1O)[C@H]1c3ccccc3CN[C@@H]1CC2
68.7%: viability [2]
0.736: fold change [10, 17]
active: z-score [7] -4.26 | log fold change Tl+ flux (R275C/beta1) 0.0796 | log fold change Tl+ flux (R275C/beta2Delta) 0.137
inactive: period change [1] -0.1 h | parasite load remaining [2] 31.6% | fluorescence ratio [3] 0.94 | inhibition [4] -5.46% | inhibition [5] -4.33% | fluorescence ratio [6] 0.91 | mean signal [8] 249 | remaining activity [9] 97.5% | fold change [10, 16] 0.969 | z-score [11] -1.23 | log fold change Tl+ flux (F380Y) -0.103 | log fold change Tl+ flux (F380Y/beta1) 0.0598 | log fold change Tl+ flux (F380Y/beta2Delta) -0.0567 | log fold change Tl+ flux (F380Y/beta4) -0.0725 | log fold change Tl+ flux [12] 0.0857 | log fold change Tl+ flux (R275C) -0.0506 | log fold change Tl+ flux (R275C/beta4) 0.0776 | log fold change Tl+ flux (R275C/Slo1WT/beta2) 0.0271
8740: cell count [10, 18]
9020: cell count [10, 19]

O=C1CCC2(O)[C@H]3Cc4ccc(O)c5c4[C@@]2(CCN3CC2CC2)[C@H]1O5 (some centres not stated)
inactive: mean signal [8] 227

COc1ccc2[nH]cc(C3=CCNCC3)c2c1
7080 and 8260: cell count [10, 19]
1.1 and 0.779: fold change [10, 17]
inactive: parasite load remaining [2] 75.7% | inhibition [4] -1.09% | inhibition [5] 5.91% | z-score [7] -1.09 | mean signal [8] 255 | remaining activity [9] 103% | fold change ([10]; stronger effect = lower value) 0.984 | fold change [10, 16] 0.928 | z-score [11] -1.57 and -0.95 | log fold change Tl+ flux (F380Y) 0.0506 | log fold change Tl+ flux (F380Y/beta1) 0.0695 | log fold change Tl+ flux (F380Y/beta2Delta) 0.0281 | log fold change Tl+ flux (F380Y/beta4) 0.0777 | log fold change Tl+ flux [12] 0.0216 | log fold change Tl+ flux (R275C) -0.00261 | log fold change Tl+ flux (R275C/beta2Delta) 0.0216 | log fold change Tl+ flux (R275C/beta4) 0.0779
72.8%: viability [2]
active: fluorescence ratio [3] 0.58 | fluorescence ratio [6] 0.79 | log fold change Tl+ flux (R275C/beta1) 0.0891 | log fold change Tl+ flux (R275C/Slo1WT/beta2) 0.242
6960 and 7660: cell count [10, 18]

Cc1ccc(-c2nc3ccc(C)cn3c2CC(=O)N(C)C)cc1
inactive: parasite load remaining [2] 37% and 120% | fluorescence ratio [3] 1.04 | inhibition [4] -1.98% | inhibition [5] -2.41% | fluorescence ratio [6] 1.01 | z-score [7] -0.569 | mean signal [8] 258 | activity remaining [13] 101% | fold change ([10]; stronger effect = lower value) 0.956 | remaining NAD [14] 10 nM | luciferase signal [15] 44 AU | z-score [11] 1.03 | log fold change Tl+ flux (F380Y) -0.0187 | log fold change Tl+ flux (F380Y/beta1) 0.0272 | log fold change Tl+ flux (F380Y/beta2Delta) 0.00568 | log fold change Tl+ flux (F380Y/beta4) -0.00795 | log fold change Tl+ flux [12] -0.0144 | log fold change Tl+ flux (R275C) -0.0227 | log fold change Tl+ flux (R275C/beta1) -0.0502 | log fold change Tl+ flux (R275C/beta2Delta) -0.00561 | log fold change Tl+ flux (R275C/beta4) 0.00879 | log fold change Tl+ flux (R275C/Slo1WT/beta2) 0.00818
9550: cell count [10, 19]
2.59: fold change [10, 17]
80.3% and 64.4%: viability [2]
9130: cell count [10, 18]
